The record followed here is PubChem BioAssay (Tox21).

Assay [1] can be described thus: A CellTox Green Cytotoxicity Assay to monitor cytotoxicity in HEK293 cells - 0 hour (AID 1224869). Note: nearly all actives have a fitted effect of over 50% in size. Note: potency is the fitted concentration of half-maximal effect. The essentials: (§1)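 Cytotoxicity was tracked continuously in HEK293 cells by a DNA-binding dye excluded from viable cells. Compounds were transferred in DMSO 5 h after seeding; fluorescence was recorded at intervals up to 40 h.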
The nature of assay [2]: qHTS RealTime-Glo MT Cell Viability Assay in HepG2 cells - 8 hour (AID 1224873). Note: nearly all actives have a fitted effect of over 55% in size. Note: potency is the fitted concentration of half-maximal effect. The essentials:
(§2)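 Real-time viability: cells seeded at 600 per well together with NanoLuc and cell-permeant prosubstrate, compounds added after 5 h incubation. Luminescence tracked at 0, 8, 16, 24, 32 and 40 h of exposure.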
(In general: Quantitative high-throughput screening tests each substance at several concentrations.)

Assay [3] can be described thus: qHTS RealTime-Glo MT Cell Viability Assay in HEK293 cells - 40 hour (AID 1224874). Note: nearly all actives have a fitted effect of over 50% in size. Note: potency is the fitted concentration of half-maximal effect. Particulars: RealTime-Glo luminescence; max response: stronger effect = lower value. The essentials: (§3)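 Nonlytic bioluminescent viability monitoring. HEK293 at 600 cells/well with reagent; 5 h settle; compound transfer by pintool; plates held at 37 C and read at set time points.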
Assay [4] is described as follows: qHTS RealTime-Glo MT Cell Viability Assay in HEK293 cells - 0 hour (AID 1224880). Note: top concentration of the series differs between compounds; nearly all actives have a fitted effect of over 45% in size. The essentials:
as §3

The nature of assay [5]: A CellTox Green Cytotoxicity Assay to monitor cytotoxicity in HepG2 cells - 0 hour (AID 1224882). Note: nearly all actives have a fitted effect of over 35% in size. Note: potency is the fitted concentration of half-maximal effect. In short, it runs like this:
(§4)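 Real-time, homogeneous cytotoxicity readout: dead-cell DNA staining by CellTox Green in HepG2 monolayers, fluorescence measured at timed intervals up to 40 h of continuous compound exposure.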

The nature of assay [6]: qHTS assay to identify small molecule agonists of H2AX - cell viability counter screen (AID 1224847; calls by dose curve; note: nearly all actives have a fitted effect of over 30% in size; note: potency is the fitted concentration of half-maximal effect). In short, it runs like this: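 After overnight plating of 1000 CHO-K1 cells per well, a 15-concentration compound series was applied for 3 hr at 37C. Luminescence from CellTiter-Glo, read following 30 min at room temperature, reflected cell viability.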
Assay [7] is described as follows: qHTS RealTime-Glo MT Cell Viability Assay in HEK293 cells - 32 hour (AID 1224868). Note: nearly all actives have a fitted effect of over 50% in size. Note: potency is the fitted concentration of half-maximal effect. In short, it runs like this:
(§5)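 Assay medium contained NanoLuc luciferase plus cell-permeant prosubstrate, added with HEK293 cells at 600 cells/well. After 5 h at 37 C/5% CO2 compounds were added; plates stayed at 37 C for 40 h with serial luminescence reads.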

Assay [8] can be described thus: qHTS RealTime-Glo MT Cell Viability Assay in HepG2 cells - 40 hour (AID 1224870). Note: nearly all actives have a fitted effect of over 50% in size. Note: potency is the fitted concentration of half-maximal effect. The essentials: as §2
A short description of assay [9]: A CellTox Green Cytotoxicity Assay to monitor cytotoxicity in HEK293 cells - 40 hour (AID 1224871). Note: nearly all actives have a fitted effect of over 45% in size. Note: potency is the fitted concentration of half-maximal effect. In short, it runs like this:
as §1

The nature of assay [10]: A CellTox Green Cytotoxicity Assay to monitor cytotoxicity in HEK293 cells - 24 hour (AID 1224875). Note: series mostly up to about 77 µM; nearly all actives have a fitted effect of over 45% in size. The essentials: as §1
Assay [11] can be described thus: A CellTox Green Cytotoxicity Assay to monitor cytotoxicity in HepG2 cells - 16 hour (AID 1224876). Note: nearly all actives have a fitted effect of over 45% in size. Note: potency is the fitted concentration of half-maximal effect. In short, it runs like this: as §4
Assay [12] can be described thus: qHTS RealTime-Glo MT Cell Viability Assay in HepG2 cells - 32 hour (AID 1224877). Note: nearly all actives have a fitted effect of over 55% in size. Note: potency is the fitted concentration of half-maximal effect. The essentials:
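qHTS, HepG2, 600 cells/well, RealTime-Glo (NanoLuc + prosubstrate) added with cells; 5 h preincubation; DMSO compound addition; 37 C; luminescence at 0/8/16/24/32/40 h.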

A short description of assay [13]: A CellTox Green Cytotoxicity Assay to monitor cytotoxicity in HepG2 cells - 24 hour (AID 1224878). Note: nearly all actives have a fitted effect of over 45% in size. Note: potency is the fitted concentration of half-maximal effect. The essentials:
as §4

A short description of assay [14]: A CellTox Green Cytotoxicity Assay to monitor cytotoxicity in HepG2 cells - 40 hour (AID 1224879). Note: nearly all actives have a fitted effect of over 40% in size. Note: potency is the fitted concentration of half-maximal effect. In short, it runs like this: as §4
A short description of assay [15]: A CellTox Green Cytotoxicity Assay to monitor cytotoxicity in HEK293 cells - 32 hour (AID 1224881). Note: nearly all actives have a fitted effect of over 40% in size. Note: potency is the fitted concentration of half-maximal effect. The essentials: as §1
Assay [16] is described as follows: A CellTox Green Cytotoxicity Assay to monitor cytotoxicity in HepG2 cells - 32 hour (AID 1224883). Note: nearly all actives have a fitted effect of over 50% in size. Note: potency is the fitted concentration of half-maximal effect. The essentials: as §4
The nature of assay [17]: qHTS RealTime-Glo MT Cell Viability Assay in HEK293 cells - 16 hour (AID 1224872). Note: nearly all actives have a fitted effect of over 50% in size. Note: potency is the fitted concentration of half-maximal effect. In short, it runs like this: as §5

Values joined by “and” are separate entries in the source; they are usually repeats but may differ in a detail not shown here. Equal values may be shown once. Results filed as inconclusive are left out. More than one record can exist for a structure, and the calls need not agree. Active and inactive are the calls of the source. Unless noted, calls come from the whole dose curve; as a rule, active = well fitted curve in the direction sought with a large enough effect in the repeat runs; inconclusive = weak or mixed curves; inactive = no such curve, though single readings can be large; an effect the other way counts as inactive or inconclusive.
% is set by controls: 0 for no effect and ±100 for the full control effect.

Regarding `CCCCCCCCCCCCn1cc[n+](C)c1`, the Potency entry in [1] and in assay [5] was “inactive” throughout. Moreover, in assay [2], the Potency was 49.4 µM (active) and inactive. Besides, the max response in [3] is 14.2% (inactive). Also, in assay [4], the outcome was inactive.

`CCCCCCn1cc[n+](C)c1`: the Potency entry in [6], in [1], in assay [9], in assay [2], in [10] and in assay [11] was “inactive” each time. The Potency entry in assay [13], in assay [14], in assay [15], in assay [5] and in assay [16] was “inactive” throughout. Also, the Potency in assay [7] was 19.7 µM (active) [middle of 5 runs]; in assay [8] it was “inactive and 35.4 µM (active)”; in assay [3] it was 19.7 µM (active) [middle of 5 runs]; in [12], “inactive and 50 µM (active)”. Besides, the result in assay [4] was inactive.

Consider `Nc1ccccc1`, for which the Potency entry in assay [6], in [7], in assay [1], in assay [8], in assay [9] and in [17] was “inactive” throughout. The Potency entry in assay [2], in [10], in [11], in assay [12], in [13] and in assay [14] was “inactive” throughout. The Potency result in [15], in [5] and in [16] was “inactive” throughout. Further, the max response in assay [3] is -1.34% (inactive) [middle of 4 runs]. Moreover, in assay [4], the molecule was called inactive.

With `O=[N+]([O-])O`, the Potency entry in assay [6], in assay [7], in assay [1], in assay [8], in assay [9] and in assay [17] was “inactive” in each case. The Potency entry in assay [2], in assay [10], in assay [11], in [12], in assay [13] and in [14] was “inactive” throughout. For the same molecule, the Potency entry in [15], in [5] and in [16] was “inactive” each time. The outcome in [4] was inactive.

Regarding `CCCCCCCCCCn1cc[n+](C)c1`, the Potency result in [1], in assay [8], in [2], in assay [10], in assay [11] and in [12] was “inactive” each time. The Potency entry in assay [15] and in [5] was “inactive” each time. Besides, the Potency entry in [17] is “inactive and 346 nM (active)”; in assay [13], 44.1 µM (active) and inactive; in assay [14], 44.1 µM (active) and 48.9 µM (active); in assay [16], 44.1 µM (active) and 54.9 µM (active). In addition, the outcome in assay [4] was inactive.

For the molecule `Nc1ccc(Cl)cc1`, the Potency entry in [6], in [7], in assay [1], in assay [8], in assay [9] and in [17] was “inactive” in each case. The Potency entry in assay [2], in assay [10], in [11], in [12], in [13] and in [14] was “inactive” throughout. For the same molecule, the Potency entry in assay [15], in [5] and in [16] was “inactive” in each case. Besides, the max response in assay [3] was -5.43% (inactive) and 1.39% (inactive). Besides, the result in assay [4] was inactive.

For `CCn1cc[n+](C)c1C`, the Potency result in assay [6], in [7], in assay [1], in assay [8], in assay [9] and in [17] was “inactive” in each case. For the same molecule, the Potency result in assay [2], in assay [10], in assay [11], in assay [12], in [13] and in assay [14] was “inactive” throughout. The Potency result in assay [15], in [5] and in assay [16] was “inactive” in each case. Besides, the max response in assay [3] is -4.04% (inactive) and 1.14% (inactive) and -16.1% (inactive). Further, the call in [4] was inactive.

Take `Nc1ccc(-c2ccc(N)c(Cl)c2)cc1Cl`: the Potency is 101 µM (active) in assay [6]; 12.4 µM (active) and 18.2 µM (active) and 21.9 µM (active) in assay [7]; “inactive and 38.9 µM (active)” in assay [1]; “inactive and 54.9 µM (active)” in assay [8]; “inactive and 43.6 µM (active)” in [9]; 24.5 µM (active) in assay [17]. Further, the Potency result in assay [2] was “inactive and 43.6 µM (active)”; in assay [3], 12.4 µM (active) and 14.4 µM (active) and 12.3 µM (active); in [11], “inactive and 43.6 µM (active)”; in assay [12], “inactive and 49 µM (active)”; in assay [13], “inactive and 27.5 µM (active)”; in assay [14], 15.6 µM (active) and 12.9 µM (active) and 27.5 µM (active). Besides, the Potency entry in assay [15] is “inactive and 49 µM (active)”; in assay [5] it was “inactive and 43.6 µM (active)”; in [16], 17.5 µM (active) and 14.4 µM (active) and 27.5 µM (active). In addition, the outcome in assay [4] was inactive.

Take `Oc1ccccc1-c1ccccc1`: the Potency entry in assay [6], in assay [7], in [1], in assay [8], in [9] and in assay [17] was “inactive” throughout. The Potency entry in assay [2], in assay [10], in assay [11], in assay [12], in assay [15] and in assay [5] was “inactive” throughout. Further, the max response in assay [3] was -9.5% (inactive) [middle of 4 runs]. Besides, the call in assay [4] was inactive.

Consider `O=C(O)COc1ccc(Cl)cc1Cl`, for which the Potency result in assay [6], in assay [7], in assay [1], in [8], in assay [9] and in [17] was “inactive” throughout. Besides, the Potency result in [2], in assay [10], in assay [11], in assay [12], in assay [13] and in [14] was “inactive” in each case. Moreover, the Potency entry in assay [15], in assay [5] and in [16] was “inactive” in each case. Also, the max response in assay [3] is 5.16% (inactive) [middle of 6 runs]. For the same molecule, in [4], the molecule was classed as inactive.

Turning to `CCCCCCCCCCCCCC[P+](CCCCCC)(CCCCCC)CCCCCC`, the Potency was 16 µM (active) and 28.6 µM (active) and 4 µM (active) in assay [6]; 3.91 µM (active) and 2.47 µM (active) and 1.95 µM (active) in assay [7]; 11 µM (active) and 22.1 µM (active) and inactive in assay [8]; 13.9 µM (active) and 19.7 µM (active) in [9]; 7.8 µM (active) and 8.78 µM (active) in [17]; 17.5 µM (active) and 19.7 µM (active) and inactive in [2]. Moreover, the Potency is 2.47 µM (active) and 1.75 µM (active) and 1.23 µM (active) in [3]; 12.4 µM (active) and 22.1 µM (active) and inactive in [11]; 11 µM (active) and 19.7 µM (active) and inactive in [12]; 11 µM (active) and 17.5 µM (active) and inactive in assay [13]; 12.4 µM (active) and 17.5 µM (active) and 48.9 µM (active) in assay [14]; 12.4 µM (active) and 19.7 µM (active) in assay [15]. The Potency in assay [16] is 12.4 µM (active) and 17.5 µM (active). The Potency entry in assay [1] and in assay [5] was “inactive” throughout. The molecule was called inactive in [4].

For `CNC`, the Potency result in [6], in [7], in [1], in [8], in assay [9] and in assay [17] was “inactive” each time. For the same molecule, the Potency result in [2], in [10], in assay [11], in assay [12], in assay [13] and in [14] was “inactive” in each case. Besides, the Potency result in assay [15], in [5] and in assay [16] was “inactive” each time. Moreover, the max response in assay [3] is 5.34% (inactive) and 10.3% (inactive). For the same molecule, in assay [4], the molecule was called inactive.
